High-throughput results: PubChem BioAssay, several laboratories
This is a sample that favours compounds with a hit; in the whole collection about 1.2% have one here.
PLCb3 inh: PLC-beta3 (human) inhibition, primary screen. Q01970. Purified PLC-beta3, fluorogenic substrate, fluorescence. actives 0.18% (n = 370,000). inhibition, % at 12.2 µM; in the data active = inhibition above about 11%;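 also: 0% = median of compound wells on plate and 100% = full blocker control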
NPR2 activator: GC-B (human) receptor activation. P20594. HEK293-GC-B cells, CNP EC30, cGMP TR-FRET; 0% at EC30 CNP, 100% saturating CNP. activation, % at 10 µM. actives 0.11% (n = 370,000). AID 1920062;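 active = activation at 10 µM reaching about 35% in either raw or pattern-adjusted values, limit read from the data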
PLCg1 inh: inhibitors of human phospholipase C gamma1. AID 720700. inhibition, % at 12.2 µM. actives 0.84% (n = 370,000). purified PLC-gamma1, fluorogenic substrate, fluorescence
GC-A act: GC-A (human) enzyme activation | P16066 | activation, % at 10 µM | actives 0.14% (n = 370,000) | HEK293 GC-A cells, cGMP TR-FRET, EC30 ANP; 0% at EC30 ANP, 100% saturating ANP | AID 1671463; in the data active = activation above about 40%
PLCgamma1 ctr: counter-screen for PLC-beta3 inhibitors: inhibitors of human PLC-gamma1; purified PLC-gamma1, fluorogenic substrate, fluorescence; actives 3.1% (n = 3,300); shares compounds with PLCg1 inh; inhibition, % at 12.3 µM
PLCbeta3 conf: human PLC-beta3 inhibition, confirmation. shares compounds with PLCg1 inh. purified PLC-beta3, fluorogenic substrate fluorescence. inhibition, % at 12.3 µM. actives 1% (n = 3,300); in the data active = inhibition above about 11%
Active calls of the source: *; . = not tested or not shown. Rule as the data show it, unless noted: active = inhibition above about 9.5%; inactive = the rest.

SMILES | PLCb3 inh | NPR2 activator | PLCg1 inh | GC-A act | PLCgamma1 ctr | PLCbeta3 conf
N=c1ccn(Cc2cccc(Cl)c2)cc1 | 1 | 2 | 2 | 3 | . | .
Cn1c(NCCCN2CCOCC2)nc2c1c(=O)n(Cc1ccc(Cl)cc1Cl)c(=O)n2C | 3 | 11 | 12* | 6 | -13 | -3
Cc1ccc(Cn2cc(-c3ccccc3)nn2)cc1 | -4 | 1 | 2 | 2 | . | .
Cc1ccc(CS(=O)(=O)Cc2ccc(C(=O)NCCc3ccccc3)o2)cc1 | -6 | -3 | 1 | 3 | . | .
Cc1ccc(-c2nnc(SCC(=O)N/N=C/c3ccccc3C(=O)O)n2-c2ccc(C)cc2)cc1 | -5 | 1 | 0 | -4 | . | .
CC(=O)c1c(C)[nH]c(C(=O)Nc2cccc(C#N)c2)c1C | -3 | -7 | 9.8* | -2 | -16 | -15
C#CCN(CC=C)C(=O)c1ccc2nc(C3CCCCC3)oc2c1 | 0 | 1 | 9.5* | 0 | -5 | -3
CC(C)C(C(=O)NCc1ccco1)N(C(=O)CNS(=O)(=O)c1ccccc1)C1CCCC1 (stereo not drawn) | 12* | 2 | 3 | -4 | -1 | 4
CC1(C(=O)NS(=O)(=O)c2cccc(Cl)c2)CCN1C(=O)Cc1ccsc1 (stereo not drawn) | 2 | 4 | 10* | 3 | -9 | -5
O=C(c1cccs1)N1CCC(c2ccccc2)C1 (stereo not drawn) | 4 | -2 | 1 | 0 | . | .
Cc1c(C(=O)N/N=C/c2cccs2)nnn1-c1nonc1N | 2 | -6 | 12* | 3 | -1 | 5
Clc1cc(Cl)c2nc(N3CCCCC3)sc2c1 | 6 | -3 | 9.9* | 8 | -1 | -7
O=C(NCCc1ccccc1)OCc1cn(Cc2cccc(C(F)(F)F)c2)nn1 | 0 | 4 | -2 | 2 | . | .
CCN1C(=O)CSC1=NC12CC3CC(CC(C3)C1)C2 | -1 | 0 | 2 | 2 | . | .
CCc1ccccc1NC(=O)CSc1nnc([C@H](CCSC)NC(=O)OC(C)(C)C)o1 | 7 | 2 | -5 | -5 | . | .
Cc1ccccc1OCC(=O)NCCNC(=O)c1cccnc1 | -9 | 3 | -3 | -1 | . | .
CC(=O)N1CCC(C(=O)Nc2ccc(S(=O)(=O)N3CCC(C)CC3)cc2)CC1 | 0 | 2 | 9.6* | -3 | -1 | 0
O=C(Nc1nnc(C2CCCC2)s1)C1CCN(S(=O)(=O)c2ccc(Cl)cc2)CC1 | 2 | -5 | -2 | 0 | . | .
NC(=O)CC[C@H](NC(=O)c1ccc(F)cc1)C(=O)OCC(=O)NCc1ccc(F)cc1 | 4 | -1 | 10* | -1 | -2 | -2
Cc1nn(-c2ccc(Cl)c(Cl)c2Cl)c(=O)c2ccccc12 | 5 | -5 | 11* | -4 | 2 | 4
CN(CCNC(=O)C1CCN(S(=O)(=O)c2cnc[nH]2)CC1)Cc1ccccc1 | 1 | 12 | 12* | 1 | 8 | 9
CCn1c(CNC(=O)COc2ccc(C(C)C)cc2)nnc1SCC(=O)Nc1cc(F)ccc1C | 8 | 0 | 10* | 2 | -1 | -2
COC(=O)c1ccc2c(c1)NC(=O)CS2 | 1 | 2 | 4 | 2 | . | .
CC(=O)Nc1ccc(CNc2nc(NC(C)C)nc3ccsc23)cc1 | -4 | 1 | 11* | 8 | 2 | -4
CCC(C)n1c(SCC(=O)NCc2ccco2)nnc1-c1cccc(S(=O)(=O)N2CCOCC2)c1 (stereo not drawn) | 3 | -4 | 12* | 3 | -8 | -6
Cc1ccc(NC(=O)CN(C)S(=O)(=O)c2ccc3c(c2)c(=O)n(C)c(=O)n3C)cc1 | 0 | 1 | 2 | 1 | . | .
CN1C(=O)[C@@]2(O[C@H]3[C@H]4C=C[C@@H]([C@H]5C(=O)N(Cc6ccccc6)C(=O)[C@@H]45)N3C3=C2C(=O)CC3)c2ccccc21 | 14* | 2 | 3 | 5 | -2 | 2
